PubChem BioAssay (Tox21)
Results filed as inconclusive are left out. Activity calls are given as the source filed them. The call rests on the fitted dose curve.

Target: Peroxisome proliferator-activated receptor delta (Homo sapiens) (UniProt Q03181)
Assay: qHTS assay to identify small molecule agonists of the peroxisome proliferator-activated receptor delta (PPARd) signaling pathway (AID 743212)
Settings: HEK293H PPARd-UAS-bla, beta-lactamase FRET ratio, 17 h; series mostly up to 62.6 µM; activation: at the top concentration
Description: U.S. Tox21 Program National Center for Advancing Translational Sciences [NCATS] NIH Chemical Genomics Center [NCGC] U.S. Environmental Protection Agency [EPA] National Institutes of Environmental Health Sciences [NIEHS] National Toxicology Program [NTP] U.S. Food and Drug Administration [FDA] Tox21 Assay Overview: The peroxisome proliferator-activated receptors (PPARs) are lipid-activated transcription factors of the nuclear receptor superfamily with three distinct subtypes namely PPAR alpha, PPAR delta (PPARd) and PPAR gamma. All these subtypes heterodimerizes with Retinoid X receptor (RXR) and have different physiological functions. […] To identify the compounds that activate PPAR-delta signaling, GeneBLAzer PPAR delta UAS-bla HEK293H cell line (Invitrogen, Carlsbad, CA, USA) containing a beta-lactamase reporter gene under the control of an Upstream Activator Sequence (UAS) was used to screen the Tox21 compound library.
Tox21 Assay Protocol Summary: PPARd-bla cells were dispensed at 3000 cells/6uL/well in 1536-well black wall/clear bottom plates using a Multidrop Combi (Thermo Fisher Scientific, Waltham, MA) dispenser. After the assay plates were incubated at 37 C and 5% CO2 for 5 h, 23 nL of compounds dissolved in DMSO, positive controls or DMSO only was transferred to the assay plate by a Pintool station (Kalypsys, San Diego, CA). The assay plates were incubated at 37C for 17 h. After 1 uL of LiveBLAzerTM B/G FRET substrate was added using a Bioraptr Flying Reagent Dispenser (FRD) workstation (Beckman Coulter, Indianapolis, IN, USA), the plates were incubated at room temperature for 2 h, and fluorescence intensity was measured by an Envision plate reader (PerkinElmer, Shelton, CT).
On the % scale 0 is the no-effect control and ±100 the full control effect.

Sequence of Peroxisome proliferator-activated receptor delta (Homo sapiens) (Q03181 whole entry, looked up): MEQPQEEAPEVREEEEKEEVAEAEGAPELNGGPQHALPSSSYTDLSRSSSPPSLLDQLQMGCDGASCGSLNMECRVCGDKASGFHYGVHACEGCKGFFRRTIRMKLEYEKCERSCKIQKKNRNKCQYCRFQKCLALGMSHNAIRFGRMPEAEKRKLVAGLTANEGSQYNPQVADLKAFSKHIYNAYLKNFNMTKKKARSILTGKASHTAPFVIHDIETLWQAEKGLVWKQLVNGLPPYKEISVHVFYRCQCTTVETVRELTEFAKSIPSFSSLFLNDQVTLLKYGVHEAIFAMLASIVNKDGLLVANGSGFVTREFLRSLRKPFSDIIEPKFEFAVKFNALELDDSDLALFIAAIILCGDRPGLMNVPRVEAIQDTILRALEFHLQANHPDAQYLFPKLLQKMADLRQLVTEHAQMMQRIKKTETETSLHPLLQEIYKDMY

SMILES	activation
O=C(O)CCCC[P+](c1ccccc1)(c1ccccc1)c1ccccc1	-0.0839% (inactive)
CC(=O)c1cnccn1	-0.327% [at 81.1 µM] (inactive)
O=Cc1cccc(Br)c1	-2.85% [at 81.1 µM] (inactive)
CCN1C=CN(C)C1C (stereo not given)	0.618% [at 81.1 µM] (inactive)
CNCCO	1.4% (inactive)
CCOc1c(N2CCOCC2)cnn(C)c1=O	0.163% (inactive)
C=C[Si](OC(C)=O)(OC(C)=O)OC(C)=O	-2.15% (inactive)
CC(C)(C)c1ccc(-c2ccc(C(C)(C)C)cc2)cc1	-0.0175% (inactive)
CO[C@@]1(NC(=O)C(C(=O)O)c2ccc(O)cc2)C(=O)N2C(C(=O)O)=C(CSc3nnnn3C)CO[C@@H]21 (stereo not given in full)	2.14% (inactive)
CC(=O)C1CCCCC1=O (stereo not given)	0.359% (inactive)
CCCCCC(C)N (stereo not given)	2.06% (inactive)
CCOC(=O)C(=O)CCCCCCl	3.96% (inactive)
O=C1c2ccccc2C(=O)c2cc(O)ccc21	-0.401% (inactive)
CCCCCCC1CCC(=O)O1 (stereo not given)	0.789% [at 81.1 µM] (inactive)
[O-][n+]1cccc(CO)c1	-1.85% (inactive)
Cc1ncc(COP(=O)(O)O)c(C=O)c1O	-4.09% (inactive)
CC/C=C\CCOC(C)OCC (stereo not given)	0.917% (inactive)
Nc1ccn([C@@H]2O[C@H](CO)[C@@H](O)C2O)c(=O)n1 (stereo not given in full)	0.327% (inactive)
CC(CO)(CO)[N+](=O)[O-]	-2.64% (inactive)
CCCCCCCC1CCCC1=O (stereo not given)	4.08% (inactive)

SMILES	activation
Cc1coc2ccccc2c1=O	-3.75% (inactive)
Cc1ccccc1N=C(N)N=C(N)N	0.36% (inactive)
CCOC(=O)COC(=O)c1ccccc1C(=O)OCC	-0.0072% (inactive)
CC(C)C(=O)OC(=O)C(C)C	-0.919% (inactive)
O=CN(CCO)CCO	1.03% (inactive)
CCCc1nn(C)c2c(=O)[nH]c(-c3cc(S(=O)(=O)N4CCN(C)CC4)ccc3OCC)nc12	0.488% (inactive)
CCCCCCCCCCCCSC	0.741% (inactive)
Cc1ncc([C@@H](CCCCCCc2ccc3c(n2)NCCC3)CC(=O)O)cn1	3.13% (inactive)
CCCC[N+](C)(CCCC)CCCC	1.02% (inactive)
C=C(C)C(=O)OCC(O)CO (stereo not given)	1.72% (inactive)
CC1(C)[C@@H]2CC[C@@]1(C)[C@H](O)C2	-2.3% (inactive)
Nc1ccn([C@@H]2O[C@H](CO)[C@@H](O)C2(F)F)c(=O)n1	-1.15% (inactive)
OCCc1ccccn1	-2.4% (inactive)
CCOC(=O)COc1cc(-n2ncc(C(F)(F)F)c(C)c2=O)c(F)cc1Cl	0.316% (inactive)
COc1ccnc(CS(=O)c2nc3cc(OC(F)F)ccc3[nH]2)c1OC (stereo not given)	5.64% [at 81.1 µM] (inactive)
C=CCCCCCCCCC(=O)OCC	-3.82% (inactive)
C[N+]1(C)CCCC(OC(=O)C(O)(c2ccccc2)c2ccccc2)C1 (stereo not given)	-2.48% (inactive)
O=S(=O)(O)c1cccc(S(=O)(=O)O)c1	0.365% (inactive)
CN1[C@@H]2CC[C@H]1CC(OC(=O)C(O)c1ccccc1)C2 (stereo not given in full)	-0.527% (inactive)
NC(=O)N1c2ccccc2CC(=O)c2ccccc21	-0.168% (inactive)
